Measured values from PubChem BioAssay.
The source made the active and inactive calls. Rule as the data show it, unless noted: active = inhibition above about 80%; inactive = the rest.

Assays:
[1] = galactose survival enhancers in mitochondrial complex I cybrids – cell-based, galactose medium, ATP luminescence, primary screen (AID 1645843;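 active = z-score of at least 1.8 in each of two replicates, scored against plate mean and spread of sample wells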;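 also: positive z means more ATP and so rescue of galactose-driven cybrid death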); details: complex I mutant cybrid cells, 72 h, stronger effect = higher value
[2] = growth inhibition, single agent or in combination, cell-based, chromothripsis tumors, cisplatin or BGB combos (AID 1671449); details: LFS_MB_P medulloblastoma cells;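 also: cells exposed for 96 hours; 0% = vehicle DMSO and 100% = killing by high DMSO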
[3] = growth inhibition, single agent and combos, cell-based, chromothripsis tumors, cisplatin or BGB combos (AID 1671450); details: HDN33 neuroblastoma cells, stronger effect = higher value;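 also: cells exposed to compound for four days; 0% = vehicle DMSO and 100% = cell killing by high DMSO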
[4] = growth inhibition, single agents and combos, ICB984, cell-based, cisplatin or BGB combos, synergistic combos for chromothripsis tumors (AID 1671451; call rule not given here;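 also: cells exposed for 96 hours before readout; 0% = vehicle DMSO and 100% = killing by high DMSO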); details: ICB984 medulloblastoma cells, drug combinations, stronger effect = higher value
[5] = growth inhibition, single agents and combos, LFS_MB_1R, cell-based, cisplatin or BGB combos, synergistic combos for chromothripsis tumors (AID 1671452); details: LFS_MB_1R medulloblastoma cells, stronger effect = higher value;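 also: cells exposed for 96 hours before readout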
[6] = growth inhibition, single agents and combos, HTB85, cell-based, BGB or cisplatin IC20 combos, synergistic combos for chromothripsis tumors (AID 1671453); details: HTB85 osteosarcoma cells, drug combinations, stronger effect = higher value;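 also: cells exposed for 96 hours before readout; 0% = vehicle DMSO and 100% = high DMSO killing control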
[7] = growth inhibition, single agents and combos, CRL2098, cell-based, BGB or cisplatin IC20 combos, synergistic combos for chromothripsis tumors (AID 1671454); details: CRL2098 osteosarcoma cells, drug combinations, stronger effect = higher value;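 also: cells exposed for 96 h before readout; 0% = vehicle DMSO and 100% = killing by high DMSO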
[8] = growth inhibition, single agents and combos, HD-MB03, cell-based, BGB or cisplatin IC20 combos, synergistic combos for chromothripsis tumors (AID 1671455; in the data active = inhibition above about 83%;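 also: 0% = vehicle DMSO and 100% = high DMSO as cytotoxic control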); details: HD-MB03 medulloblastoma cells, stronger effect = higher value
[9] = growth inhibition, single agents and combos, UWB1.289, cell-based, BGB or cisplatin combos, synergistic combos for chromothripsis tumors (AID 1671456); details: UWB1.289 ovarian carcinoma cells, stronger effect = higher value;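 also: cells exposed to compound for four days; 0% = vehicle DMSO and 100% = killing by high DMSO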
[10] = growth inhibition, single agents and combos, LFS_MB_2R, cell-based, cisplatin combos, synergistic combos for chromothripsis tumors (AID 1671457); details: LFS_MB_2R medulloblastoma cells, stronger effect = higher value;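 also: cells exposed to compound for four days before readout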
[11] = growth inhibition, MDA-MB-436, cell-based, BGB or cisplatin combos, synergistic combos for chromothripsis tumors (AID 1671458; call rule not given here;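 also: cells exposed for 96 hours; 0% = vehicle DMSO and 100% = killing by high DMSO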); details: MDA-MB-436 breast carcinoma growth inhibition, drug combinations, stronger effect = higher value
[12] = UWB1.289_BRCA1 ovarian cancer growth, cell-based, BGB or cisplatin combinations (AID 1671459); details: UWB1.289 BRCA1 ovarian carcinoma, drug combinations, stronger effect = higher value
[13] = drug combination toxicity in non-malignant astrocytes – cell-based, BGB or cisplatin IC20 combos, cytotoxicity control for chromothriptic childhood tumor combination screen (AID 1671460); details: Human astrocytes, viability inhibition, drug combinations, at 0.5 µM, stronger effect = higher value;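 also: cells exposed to compounds for 96 hours before viability readout; 0% = vehicle and 100% = killing control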
[14] = BT084 cell growth, single and combined drugs, ICGC_MB145, cisplatin and BGB IC40 combos (AID 1671461); details: BT084 medulloblastoma cells, drug combinations, stronger effect = higher value;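 also: cells exposed to drugs for 96 hours; 0% = vehicle DMSO and 100% = high DMSO full killing control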
[15] = RCMB18 cell growth, single agent and combined, cisplatin and BGB IC40 combos (AID 1671462); details: RCMB18 medulloblastoma cells, stronger effect = higher value;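 also: cells exposed to compound for four days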
[16] = CRL1545 cell growth, single agent and combined, cisplatin and BGB IC20 combos (AID 1671464); details: CRL1545 osteosarcoma cells, stronger effect = higher value;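 also: cells exposed to compound for 96 hours before readout; 0% = vehicle DMSO and 100% = high DMSO killing control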
[17] = measured here: combination with BGB IC40, at 0.05 µM
[18] = measured here: with BGB IC20 combination, at 0.5 µM
[19] = measured here: with cisplatin IC20 combination, at 0.5 µM
[20] = measured here: combination with cisplatin, at 0.5 µM
[21] = measured here: combination with cisplatin, at 5 µM

## O=C(CCn1cnnn1)N1CCc2[nH]nc(-c3ccc4c(c3)OCO4)c2C1
[1]
  z-score: 0.465 (inactive)

## CC(C)(O)[C@H]1CC[C@@](C)(C2[C@@H](O)C[C@@]3(C)[C@@H]4C[C@H](O)C5C(C)(C)[C@@H](O)CCC56CC46CC[C@]23C)O1 (some centres undefined)
[2]; at 0.5 µM, stronger effect = higher value
  inhibition: -20.9% (inactive)
[2]; measured here: combination with BGB IC20, at 0.005 µM
  inhibition: -17.4%
[2]; measured here: combination with BGB IC40, at 0.005 µM
  inhibition: 78.4%
[2]; [17]
  inhibition: -19.9%
[2]; measured here: combination with cisplatin, at 0.5 µM, stronger effect = higher value
  inhibition: -28%
[2]; measured here: combination with cisplatin, at 5 µM, stronger effect = higher value
  inhibition: -7.56%
[3]; BGB combo, at 5 µM
  inhibition: -24.9%
[3]; at 0.5 µM
  inhibition: 2.8% (inactive)
[3]; cisplatin combo, at 5 µM
  inhibition: -13.8%
[3]; [18]
  inhibition: -6.04%
[3]; [19]
  inhibition: 14.5%
[3]; single agent, at 5 µM
  inhibition: -12.8%
[4]; BGB IC20 combo, at 0.005 µM
  inhibition: -5.6%
[4]; BGB IC40 combo, at 0.005 µM
  inhibition: -12.2%
[4]; BGB IC40 combo, at 0.05 µM
  inhibition: -16.5%
[4]; at 0.5 µM
  inhibition: -16.2% (inactive)
[4]; cisplatin combo, at 0.05 µM
  inhibition: -22.4%
[4]; cisplatin combo, at 0.5 µM
  inhibition: -30.1%
[4]; cisplatin combo, at 5 µM
  inhibition: -15.7%
[4]; measured here: 5 uM single agent, at 5 µM
  inhibition: -12.4%
[5]; at 0.5 µM
  inhibition: -15.4% (inactive)
[5]; [17]
  inhibition: -5.25%
[5]; [20]
  inhibition: -36.6%
[5]; [21]
  inhibition: -6.73%
[6]; at 0.5 µM
  inhibition: -5.42% (inactive)
[6]; measured here: with BGB IC20, at 0.5 µM
  inhibition: 4.96%
[6]; measured here: with BGB IC20, at 5 µM
  inhibition: -8.72%
[6]; measured here: with cisplatin IC20, at 0.5 µM
  inhibition: -17.2%
[6]; measured here: with cisplatin IC20, at 5 µM
  inhibition: -11.8%
[6]; single agent, at 5 µM
  inhibition: 5.09%
[7]; at 0.5 µM
  inhibition: -14.8% (inactive)
[7]; measured here: combination with BGB at IC20, at 0.5 µM
  inhibition: -24.4%
[7]; measured here: combination with cisplatin at IC20, at 0.5 µM
  inhibition: -18.8%
[8]; at 0.5 µM
  inhibition: -9.5% (inactive)
[8]; measured here: combo with BGB at IC20, at 0.5 µM
  inhibition: -9.93%
[8]; measured here: combo with cisplatin at IC20, at 0.5 µM
  inhibition: -11.4%
[9]; at 0.5 µM
  inhibition: 0.78% (inactive)
[9]; measured here: inhibition with BGB combination, at 0.05 µM
  inhibition: -14.1%
[9]; measured here: inhibition with cisplatin combination, at 0.05 µM
  inhibition: -5.37%
[10]; at 0.5 µM
  inhibition: -6.35% (inactive)
[10]; [20]
  inhibition: -24.6%
[10]; [21]
  inhibition: -28.9%
[11]; at 0.5 µM
  inhibition: -12% (inactive)
[11]; measured here: BGB combination, at 0.5 µM
  inhibition: -4.92%
[11]; measured here: BGB combination, at 5 µM
  inhibition: -19.3%
[11]; measured here: cisplatin combination, at 0.5 µM
  inhibition: -27.4%
[11]; measured here: cisplatin combination, at 5 µM
  inhibition: -20.3%
[12]; BGB combination, concentration series, at 5 µM
  inhibition: 9.93%
[12]; at 0.5 µM
  inhibition: -4.21% (inactive)
[12]; cisplatin combination, concentration series, at 5 µM
  inhibition: 7.75%
[13]
  inhibition: 0.26% (inactive)
[13]; measured here: combo with BGB IC20
  inhibition: 10.1%
[13]; measured here: combo with cisplatin IC20
  inhibition: -8.09%
[14]; at 0.5 µM
  inhibition: -8.31% (inactive)
[14]; cisplatin combination, at 0.5 µM
  inhibition: -3.58%
[14]; cisplatin combination, at 5 µM
  inhibition: -121%
[14]; measured here: BGB IC40 combination 0.05 uM, at 0.05 µM
  inhibition: -25.1%
[14]; single agent, at 5 µM
  inhibition: -6.41%
[15]; at 0.5 µM
  inhibition: -30.6% (inactive)
[15]; cisplatin combo, at 5 µM
  inhibition: -6.31%
[15]; measured here: BGB IC40 combination, at 0.05 µM
  inhibition: -14.5%
[15]; [20]
  inhibition: -79%
[15]; single agent, at 5 µM
  inhibition: -0.285%
[16]; at 0.5 µM
  inhibition: 8.92% (inactive)
[16]; [18]
  inhibition: -5.47%
[16]; [19]
  inhibition: 14.8%
[16]; single agent, at 0.05 µM
  inhibition: -11.3%
[16]; single agent, at 5 µM
  inhibition: -13%
